Values joined by “and” are separate entries in the source; they are usually repeats but may differ in a detail not shown here. Equal entries are not always repeated. About 2,000 (36%) of roughly 5,500 compounds were called active. Not shown: some 18% with an inconclusive outcome. No stated cut-off is given here; in the data, active means normalized growth mostly below about 0.91 (no sharp cut-off); inconclusive means no clear call, values can overlap the other calls; inactive means mostly above about 0.92. This is one part of the list.
Assay: chemical genetic growth profiling, strain panel (AID 1159580);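 further: tested at 20 µM; growth read once vehicle control cultures reached saturation at 30 °C; 1 = growth at the plate median or of vehicle wells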
Details: S. cerevisiae deletion strains, growth OD

Measured: normalized growth

CCC(C)C(=O)OC1[C@@H]2CC3=C4CC(=O)O[C@@H](c5ccoc5)[C@]4(C)CCC3[C@@](C)(C2=O)[C@@H](CC(=O)OC)C1(C)C (stereo not given in full)
inactive: locus YAL021C, strain ccr4, stronger effect = lower value 1.02 | locus YAL026C, strain drs2, stronger effect = lower value 1.01 | locus YAL030W, strain snc1, stronger effect = lower value 1.01 | locus YBL061C, strain skt5, stronger effect = lower value 1.01 | locus YBR009C, strain hhf1, stronger effect = lower value 1.01 | locus YBR021W, strain FUR4, stronger effect = lower value 1 | locus YBR023C, strain chs3, stronger effect = lower value 1 | locus YBR171W, strain sec66, stronger effect = lower value 1.01 | locus YBR229C, strain ROT2, stronger effect = lower value 0.999 | locus YBR231C, strain swc5, stronger effect = lower value 1.01 | locus YBR279W, strain paf1, stronger effect = lower value 1.01 | locus YCL011C, strain gbp2, stronger effect = lower value 1.01 | locus YCL016C, strain dcc1, stronger effect = lower value 1.01 | locus YCL029C, strain bik1, stronger effect = lower value 1 | locus YCL061C, strain MRC1, stronger effect = lower value 1 | locus YCL069W, strain vba3, stronger effect = lower value 1.02 | locus YCR088W, strain abp1, stronger effect = lower value 1 | locus YDL005C, strain med2, stronger effect = lower value 1 | locus YDL035C, strain GPR1, stronger effect = lower value 0.987 | locus YDL040C, strain nat1, stronger effect = lower value 0.991 | locus YDL074C, strain BRE1, stronger effect = lower value 1.01 | locus YDL101C, strain DUN1, stronger effect = lower value 1.02 | locus YDL185W, strain tfp1, stronger effect = lower value 1.01 | locus YDL192W, strain arf1, stronger effect = lower value 0.994 | locus YDR001C, strain nth1, stronger effect = lower value 1 | locus YDR069C, strain doa4, stronger effect = lower value 0.992 | locus YDR101C, strain arx1, stronger effect = lower value 0.991 | locus YDR137W, strain rgp1, stronger effect = lower value 0.961 | locus YDR159W, strain sac3, stronger effect = lower value 0.998 | locus YDR162C, strain NBP2, stronger effect = lower value 0.995 | locus YDR195W, strain ref2 0.987 | locus YDR297W, strain sur2, stronger effect = lower value 1.01 | locus YDR318W, strain mcm21, stronger effect = lower value 1 | locus YDR334W, strain swr1, stronger effect = lower value 1 | locus YDR335W, strain msn5, stronger effect = lower value 1.01 | locus YDR388W, stronger effect = lower value 1.01 | locus YDR392W, strain spt3, stronger effect = lower value 0.979 | locus YDR502C, strain sam2, stronger effect = lower value 1.02 | locus YEL003W, strain gim4, stronger effect = lower value 1.01 | locus YEL037C, strain rad23, stronger effect = lower value 1.01 | locus YEL061C, strain CIN8 (second series), stronger effect = lower value 1.01 | locus YER015W, strain faa2, stronger effect = lower value 0.999 | locus YER016W, strain bim1, stronger effect = lower value 0.999 | locus YER110C, stronger effect = lower value 1.02 | locus YER111C, strain swi4, stronger effect = lower value 0.99 | locus YER155C, strain BEM2 (second series), stronger effect = lower value 1.01 | locus YER155C, strain BEM2, stronger effect = lower value 1.01 | locus YER167W, strain BCK2, stronger effect = lower value 1 | locus YFR010W, strain ubp6, stronger effect = lower value 1.02 | locus YGL078C, strain dbp3, stronger effect = lower value 1.02 | locus YGL086W, strain mad1, stronger effect = lower value 1 | locus YGL167C, strain pmr1, stronger effect = lower value 1.01 | locus YGL173C, strain kem1, stronger effect = lower value 1 | locus YGL227W, strain vid30, stronger effect = lower value 0.999 | locus YGL240W, strain doc1, stronger effect = lower value 0.989 | locus YGL248W, strain PDE1, stronger effect = lower value 1.01 | locus YGL253W, strain hxk2, stronger effect = lower value 1.03 | locus YGR078C, strain PAC10, stronger effect = lower value 1.02 | locus YGR135W, strain pre9, stronger effect = lower value 1.04 | locus YGR229C, strain SMI1, stronger effect = lower value 0.982 | locus YGR252W, strain gcn5, stronger effect = lower value 1.02 | locus YHR013C, strain ard1, stronger effect = lower value 1.01 | locus YHR027C, strain rpn1, stronger effect = lower value 0.994 | locus YHR030C, strain SLT2, stronger effect = lower value 0.959 | locus YHR079C, strain IRE1 (second series), stronger effect = lower value 1.01 | locus YHR079C, strain IRE1, stronger effect = lower value 0.95 | locus YHR094C, strain hxt1, stronger effect = lower value 1 | locus YHR129C, strain ARP1, stronger effect = lower value 1.01 | locus YHR142W, strain chs7, stronger effect = lower value 1.04 | locus YHR200W, strain rpn10, stronger effect = lower value 1 | locus YIL066C, strain RNR3, stronger effect = lower value 0.998 | locus YIL073C, strain SPO22, stronger effect = lower value 1.06 | locus YIL125W, strain kgd1, stronger effect = lower value 0.998 | locus YIR030C, strain dcg1, stronger effect = lower value 1 | locus YJL092W, strain hpr5, stronger effect = lower value 1 | locus YJL095W, strain BCK1 (second series), stronger effect = lower value 1 | locus YJL095W, strain BCK1, stronger effect = lower value 1.04 and 0.958 | locus YJL115W, strain asf1, stronger effect = lower value 1 | locus YJL129C, strain trk1, stronger effect = lower value 1.01 | locus YJL134W, strain LCB3, stronger effect = lower value 1 | locus YJL154C, strain vps35, stronger effect = lower value 1 | locus YJL164C, strain tpk1, stronger effect = lower value 1.02 | locus YJL166W, strain qcr8, stronger effect = lower value 1.01 | locus YJL168C, strain set2, stronger effect = lower value 1.01 | locus YJL187C, strain SWE1 (second series), stronger effect = lower value 1.03
